Test [1] addresses Cellular tumor antigen p53 (Homo sapiens) (UniProt P04637). Briefly: TOX21_p53_BLA_p5_ratio: Tox21 HCT-116 p53 Agonism Beta-lactamase Assay, Ratio, Phase 5 (AID 2283599). The method, boiled down:
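Beta-lactamase reporter ratio (blue 460 nm over green 530 nm, 405 nm excitation) after 2 h CCF4-AM loading, in HCT-116 cells exposed 16 h at 37 C to compounds pinned at 217-fold dilution. Increases relative to DMSO baseline scored.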

A short description of test [2]: TOX21_p53_BLA_p5_viability: Viability Assessment in the Tox21 HCT-116 p53 Agonism Beta-lactamase Assay, Phase 5 (AID 2283600). In short, it runs like this:
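Workflow: seed 4000 cells per well, wait 5 h, add compounds (DMSO, 217-fold dilution), incubate 16 h, load CCF4-AM 2 h, add CellTiter-Glo, read luminescence after 30 min.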

For test [3], the target named is Cellular tumor antigen p53 (Homo sapiens) (UniProt P04637). Description: TOX21_p53_BLA_p4_ratio: Tox21 HCT-116 p53 Agonism Beta-lactamase Assay, Ratio, Phase 4 (AID 2283601). The method, boiled down:
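Signal is the blue/green (460nm/530nm) ratio of cleaved versus uncleaved CCF4-AM substrate, read after 2 h substrate loading. Cells were HCT116 carrying the p53-responsive beta-lactamase reporter, dosed 16 h at 37C, 5% CO2; CellTiter-Glo measured in parallel.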

A short description of test [4]: TOX21_p53_BLA_p4_viability: Viability Assessment in the Tox21 HCT-116 p53 Agonism Beta-lactamase Assay, Phase 4 (AID 2283597).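 Further: hits lower the luminescence signal meaning cytotoxicity.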 The method, boiled down:
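Readout: ATP luminescence (CellTiter-Glo), measured 30 min after reagent addition at RT. The reagent followed a 2 h CCF4-AM incubation, and the cells had been exposed to compound for 16 h at 37C.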

Test [5] in a line: CCTE_Harrill_HTTr_Viability_MCF7: CCTE's 6-hour Cell Viability Assessment for the High-Throughput Transcriptomics (HTTr) Platform, in MCF-7 cells cultured in DMEM + 10% fetal bovine serum, Harrill Lab (AID 2284010; active means hit-call score of the fitted dose curve at least 0.9, where 1 is the maximum; inactive means score below 0.9). The method, boiled down:
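Propidium iodide exclusion, imaged by high-content analysis, gauged viability after a six-hour exposure across eight concentrations. Cells were MCF-7 grown in DMEM with 10% fetal bovine serum; fits run in both directions against DMSO.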

Test [6] is described as follows: CCTE_Harrill_HTTr_Apoptosis_MCF7: CCTE's 6-hour Apoptosis Assessment for the High-Throughput Transcriptomics (HTTr) Platform, in MCF-7 cells cultured in DMEM + 10% fetal bovine serum, Harrill Lab (AID 2284011; active means hit-call score of the fitted dose curve at least 0.9, where 1 is the maximum; inactive means score below 0.9). The method, boiled down: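 MCF-7 (DMEM + 10% FBS), 384-well; 8-pt dilution series, 6 h chemical exposure; caspase-3/7 activation via CellEvent Caspase 3/7 Green, HCI; bidirectional fit vs DMSO.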

Test [7] is described as follows: CCTE_Harrill_HTTr_CellCount_MCF7: CCTE's Cell Proliferation Assessment for the High-Throughput Transcriptomics (HTTr) Platform, Harrill Lab (AID 2284012).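 Further: cells exposed to compound for six hours; intended direction is loss of nuclei count meaning fewer cells.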 In short, it runs like this:
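Cell count from high-content imaging of Hoechst-labeled nuclei serves as viability/growth readout. Chemicals were applied to MCF-7 cells in eight concentrations for six hours, with fitting in both directions relative to DMSO.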

Test [8] is described as follows: CEETOX_H295R_MTT_cell_viability: Viability Assessment in the CeeTox HT-H295R MTT Assay (AID 2283718; active means hit-call score of the fitted dose curve at least 0.9, where 1 is the maximum; inactive means score below 0.9). In short, it runs like this:
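MTT reduction (0.5 mg/ml, 4 h at 37 C; absorbance at 570 and 650 nm) gave viability as background-corrected percent change versus controls. H295R cells had 48 h forskolin (10 uM) prestimulation, then 48 h chemical exposure at 0.1% DMSO.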

A short description of test [9]: CEETOX_H295R_11DCORT_noMTC: CeeTox H295R High-throughput Steroidogenesis Assay for 11-Deoxycortisol (11DCORT), maximum tolerated concentration (MTC) filtered results only (AID 2283911; active means hit-call score of the fitted dose curve at least 0.9, where 1 is the maximum; inactive means score below 0.9). As to conditions: actives raise or lower the signal. In short, it runs like this:
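Steroidogenesis was stimulated in H295R cells with 10 uM forskolin for 48 h before a 48 h chemical exposure. Secreted 11-deoxycortisol was measured by tandem mass spectrometry and fitted bidirectionally against DMSO controls.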

Test [10] can be described thus: CEETOX_H295R_OHPREG_noMTC: CeeTox H295R High-throughput Steroidogenesis Assay for OH-Pregnenolone (OHPREG), maximum tolerated concentration (MTC) filtered results only (AID 2283912; active means hit-call score of the fitted dose curve at least 0.9, where 1 is the maximum; inactive means score below 0.9). As to conditions: actives raise or lower the signal. In short, it runs like this:
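Medium 17alpha-hydroxypregnenolone quantified by reverse-phase HPLC-MS/MS after 48 h chemical exposure of forskolin-prestimulated (10 uM, 48 h) H295R, 0.1% DMSO final. Fitting bidirectional relative to DMSO; no maximum-tolerated-concentration filtering applied.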

Test [11] in a line: CEETOX_H295R_OHPROG_noMTC: CeeTox H295R High-throughput Steroidogenesis Assay for OH-Progesterone (OHPROG), maximum tolerated concentration (MTC) filtered results only (AID 2283914; active means hit-call score of the fitted dose curve at least 0.9, where 1 is the maximum; inactive means score below 0.9). To be noted: actives raise or lower the signal. In short, it runs like this:
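After 48 h forskolin (10 uM) prestimulation, H295R adrenal cells received test chemical in 0.1% DMSO for 48 h. Medium 17alpha-hydroxyprogesterone was MTBE-extracted and measured by HPLC-MS/MS; gain or loss relative to DMSO, no MTT-based MTC filtering.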

A short description of test [12]: CEETOX_H295R_ANDR_noMTC: CeeTox H295R High-throughput Steroidogenesis Assay for Androstenedione (ANDR), maximum tolerated concentration (MTC) filtered results only (AID 2283915; active means hit-call score of the fitted dose curve at least 0.9, where 1 is the maximum; inactive means score below 0.9). As to conditions: actives raise or lower the signal. The method, boiled down:
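Androstenedione secreted into medium was measured by LC-MS/MS after MTBE extraction. Human adrenal H295R cells received 10 uM forskolin for 48 h before 48 h chemical exposure (0.1% DMSO). Gain or loss fitted against DMSO, including concentrations above the MTT-derived MTC.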

The nature of test [13]: CEETOX_H295R_CORTISOL_noMTC: CeeTox H295R High-throughput Steroidogenesis Assay for Cortisol, maximum tolerated concentration (MTC) filtered results only (AID 2283916; active means hit-call score of the fitted dose curve at least 0.9, where 1 is the maximum; inactive means score below 0.9). As to conditions: actives raise or lower the signal. In short, it runs like this: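 Cortisol secretion measured by LC-MS/MS after 48 h chemical treatment (final 0.1% DMSO) of forskolin-primed (10 uM, 48 h) H295R cells; gain or loss fitted relative to DMSO, without maximum-tolerated-concentration filtering.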

A short description of test [14]: CEETOX_H295R_CORTIC_noMTC: CeeTox H295R High-throughput Steroidogenesis Assay for Corticosterone (CORTIC), maximum tolerated concentration (MTC) filtered results only (AID 2283917; active means hit-call score of the fitted dose curve at least 0.9, where 1 is the maximum; inactive means score below 0.9). To be noted: actives raise or lower the signal. In short, it runs like this: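 Human adrenal H295R cells were prestimulated 48 h with 10 uM forskolin, then exposed 48 h to chemical in 0.1% DMSO. Medium corticosterone was MTBE-extracted and quantified by HPLC-MS/MS; bidirectional fits versus DMSO, concentrations not MTC-filtered.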

Test [15] is described as follows: CEETOX_H295R_DOC_noMTC: CeeTox H295R High-throughput Steroidogenesis Assay for DOC, maximum tolerated concentration (MTC) filtered results only (AID 2283918; active means hit-call score of the fitted dose curve at least 0.9, where 1 is the maximum; inactive means score below 0.9). To be noted: actives raise or lower the signal. In short, it runs like this:
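11-Deoxycorticosterone secreted by human adrenal H295R cells quantified by HPLC-MS/MS after 48 h chemical exposure (0.1% DMSO), following 48 h 10 uM forskolin prestimulation. Concentrations not filtered by MTT-derived MTC; bidirectional fitting.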

Test [16] is described as follows: CEETOX_H295R_ESTRADIOL_noMTC: CeeTox H295R High-throughput Steroidogenesis Assay for Estradiol, maximum tolerated concentration (MTC) filtered results only (AID 2283919; active means hit-call score of the fitted dose curve at least 0.9, where 1 is the maximum; inactive means score below 0.9). To be noted: actives raise or lower the signal. The method, boiled down: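 Readout: dansyl-derivatized estradiol quantified by LC-MS/MS in medium from H295R cells dosed 48 h (0.1% DMSO) following 48 h forskolin (10 uM) prestimulation. Gain or loss of signal fitted against DMSO; no MTC filtering applied.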

Test [17] can be described thus: CEETOX_H295R_PROG_noMTC: CeeTox H295R High-throughput Steroidogenesis Assay for Progesterone (PROG), maximum tolerated concentration (MTC) filtered results only (AID 2283920; active means hit-call score of the fitted dose curve at least 0.9, where 1 is the maximum; inactive means score below 0.9). As to conditions: actives raise or lower the signal. The method, boiled down: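 Progesterone secreted into medium was measured by HPLC-MS/MS after MTBE extraction, following 48 h chemical exposure (0.1% DMSO) of forskolin-prestimulated (10 uM, 48 h) H295R adrenal cells. Gain or loss fitted against DMSO; no MTC filtering.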

A short description of test [18]: CEETOX_H295R_ESTRONE_noMTC: CeeTox H295R High-throughput Steroidogenesis Assay for Estrone, maximum tolerated concentration (MTC) filtered results only (AID 2283921; active means hit-call score of the fitted dose curve at least 0.9, where 1 is the maximum; inactive means score below 0.9). As to conditions: actives raise or lower the signal. The method, boiled down:
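Estrone in spent medium, quantified by tandem MS following dansyl chloride derivatization, after 48 h chemical exposure (0.1% DMSO) of forskolin-prestimulated (10 uM, 48 h) H295R cells; concentrations not MTC-filtered, bidirectional fit against DMSO.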

Test [19] in a line: CEETOX_H295R_TESTO_noMTC: CeeTox H295R High-throughput Steroidogenesis Assay for Testosterone (TESTO), maximum tolerated concentration (MTC) filtered results only (AID 2283924; active means hit-call score of the fitted dose curve at least 0.9, where 1 is the maximum; inactive means score below 0.9). As to conditions: actives raise or lower the signal. In short, it runs like this:
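Medium testosterone, measured by HPLC-MS/MS after liquid-liquid extraction, was fitted in both directions relative to DMSO without MTC filtering. Adrenal H295R cells received 48 h chemical exposure (0.1% DMSO final) after 48 h forskolin (10 uM) prestimulation; viability by MTT.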

SMILES strings stand for the structures. Results filed as inconclusive are left out. Calls of active or inactive are those of the source. How the source made its calls, unless noted: active means hit-call score of the fitted dose curve at least 0.9, where 1 is the maximum; inconclusive means response in the unintended direction; inactive means score below 0.9.

Chain of Cellular tumor antigen p53 (Homo sapiens) (P04637 whole entry, looked up): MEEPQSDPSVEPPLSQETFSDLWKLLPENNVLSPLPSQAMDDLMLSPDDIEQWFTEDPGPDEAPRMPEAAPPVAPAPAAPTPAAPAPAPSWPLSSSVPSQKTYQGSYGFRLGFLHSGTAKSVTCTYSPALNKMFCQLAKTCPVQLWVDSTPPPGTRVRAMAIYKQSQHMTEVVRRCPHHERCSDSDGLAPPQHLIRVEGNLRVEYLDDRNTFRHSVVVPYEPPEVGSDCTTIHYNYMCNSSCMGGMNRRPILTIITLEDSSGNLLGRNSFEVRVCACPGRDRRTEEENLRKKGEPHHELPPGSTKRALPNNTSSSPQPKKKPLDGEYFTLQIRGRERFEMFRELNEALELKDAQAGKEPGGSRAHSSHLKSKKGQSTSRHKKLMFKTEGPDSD

Turning to `Cc1ccnc(NS(=O)(=O)c2ccc(N)cc2)n1`, the result in test [1], in [2] and in test [3] was inactive.
Take `Nc1ccc(S(=O)(=O)NC(=O)c2ccccc2)cc1`: the outcome in [1] and in [3] was inactive.
`Clc1ccc2nsnc2c1NC1=NCCN1`: the result in test [1], in test [2] and in test [3] was inactive.
Take `CO[C@@]1(NC(=O)CSC[C@@H](N)C(=O)O)C(=O)N2C(C(=O)O)=C(CSc3nnnn3C)CS[C@@H]21`: the outcome in test [1] and in [2] was inactive.
Consider `CCCCCC[C@@H](O)C/C=C\CCCCCCCC(=O)OC`, for which the outcome in test [1] and in [2] was inactive.
Consider `Cc1ccc(C)c(N)c1`, for which the result in test [2] and in test [3] was inactive.
Take `Nc1ccccc1S(=O)(=O)O`: the result in test [1], in [2] and in test [3] was inactive.
As for `CC(=O)OC(C)OC(C)=O`, the compound was classed as inactive in [2] and in [3].
On to `C=CCSSSCC=C`, for which the outcome in test [1], in test [2] and in test [3] was inactive.
As to `CCCCC(=O)N(Cc1ccc(-c2ccccc2-c2nn[nH]n2)cc1)[C@@H](C(=O)O)C(C)C`, the outcome in test [1] was inactive.
On to `CC1(C)Cc2cccc(N)c2O1`, for which the result in [1] and in test [2] was inactive.
Consider `O=C(NNCS(=O)(=O)O)c1ccncc1`, for which the outcome in test [1] and in test [3] was inactive.
For `CC(CN1c2ccccc2Sc2ccc(S(=O)(=O)N(C)C)cc21)N(C)C` (stereo unspecified), the call in test [4] and in test [3] was inactive.
In the case of `O=C1CCCc2ccccc21`, the outcome in test [1], in test [2] and in test [3] was inactive.
For the compound `CCN(CC)CCn1c(=O)c(Cc2ccc(OC)cc2)nc2ccccc21`, in [2], the call was inactive.
Consider `COc1ccc(CCC(=O)c2c(O)cc(O[C@@H]3O[C@H](CO)[C@@H](O)[C@H](O)[C@H]3O[C@@H]3O[C@@H](C)[C@H](O)[C@@H](O)[C@H]3O)cc2O)cc1O`, for which the outcome in [1], in [2] and in test [3] was inactive.
As for `Cc1ccc(CO)cc1`, the outcome in [1], in test [2] and in [3] was inactive.
Turning to `Cl.Cl.N.N.[Cl-].[Cl-].[Pt+2]`, the result in test [1] was inactive.
Consider `O=S(=O)(O)CO`, for which the result in [1] and in test [3] was inactive.
As for `O=C(O)CNC(=O)c1ccc(CO)o1`, the result in test [1] and in [3] was inactive.
With `CC(C)N(C)C`, the outcome in test [1] and in [2] was inactive.
For `CN(C)CCC=C1c2ccccc2C(C)(C)c2ccccc21`, the result in test [1] was inactive.
As for `CC(C)NCC(O)COc1ccc(CCOCC2CC2)cc1` (stereo unspecified), the outcome in [2] and in test [3] was inactive.
As for `Cn1nnnc1SCC1=C(C(=O)O)N2C(=O)[C@@H](NC(=O)[C@H](OC=O)c3ccccc3)[C@H]2SC1`, the call in test [2] was inactive.
As for `CN[C@H]1CCc2cc(OC)c(OC)c(OC)c2-c2ccc(OC)c(=O)cc21`, the outcome in test [1] and in [3] was inactive.
For `[K+]`, the outcome in test [1], in test [3], in test [5], in test [6] and in [7] was inactive.
Turning to `c1cnc2cc3c(cc2n1)[C@@H]1CNC[C@H]3C1`, the outcome in test [1] and in [3] was inactive.
As to `c1ccc2c(CCC3CCNCC3)c[nH]c2c1`, the outcome in [1], in test [2] and in [3] was inactive.
In the case of `O=C(O)c1cc2cc(Cc3cccnc3)ccc2o1`, in test [2], the call was inactive.
On to `Cc1cc(N)no1`, for which the outcome in test [2] was inactive.
For `CS(=O)(=O)OCCOS(C)(=O)=O`, the result in test [8], in test [9], in [10], in [11], in test [12] and in test [13] was inactive. Moreover, the call in test [14], in test [15], in [16], in test [17], in [18] and in test [19] was inactive.
